The values that follow come from PubChem BioAssay AID624297 (National Center for Advancing Translational Sciences (NCATS), 2012).

Each structure is given as a SMILES string. Out of some 340,000 compounds screened, about 6,200 (1.8%) were called active. Inconclusive results (about 10%) are left out. The sample as a whole holds a higher share of actives than the screen did. A number with no mark means an inactive call. Calls come from the whole dose curve; as a rule, active = well fitted activation curve with a large enough effect; inconclusive = small, poorly fitted or top-dose-only effect; inactive = no such curve, though single readings can be large or run the other way.
Potency is the fitted concentration of half-maximal effect.

This assay in a line: A quantitative high throughput screen for small molecules that induce DNA re-replication in SW480 colon adenocarcinoma cells. For re-replication activation: % of control where 0% means no effect. Note: nearly all actives have a fitted effect of over 55% in size. The following applies: Hoechst DNA content imaging, 48 h; series mostly up to 46.1 µM; re-replication activation: at the top concentration. Summed up:
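Image-based read-out: total Hoechst fluorescence of nuclei (405 nm excitation, 500-530 nm emission), with hits raising the fraction of high-intensity nuclei. SW480 colon cells incubated 48 hr with compounds at 37 C.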
Take `COc1ccc(/C=C2/CCCc3ccccc3C2=O)cc1`: the Potency is 9.2 µM (active).

As for `O=C1c2ccccc2C(=O)N1CCCCCCN1C(=O)c2ccccc2C1=O`, the “re-replication activation” value was -3.92%.

As for `CN1c2ccc(C=O)c3c(C=O)ccc(c23)N(C)C1(C)C`, the Potency is 3.26 µM (active).

On to `CC(C)Cc1nnc(N)s1`, for which the “re-replication activation” value was -5.57%.

On to `O=C(NN1C(=O)C2C(C1=O)C1C=CC2C12CC2)c1ccccc1Cl` (stereo not drawn), for which the “re-replication activation” value was -0.766%.

With `Nc1ncnc2c1ncn2[C@@H]1O[C@H](CNS(=O)(=O)c2ccc(-c3ccno3)s2)[C@@H](O)[C@H]1O`, the “re-replication activation” value was 3.48%.

As to `O=C1CC[C@@H]2CC3(C[C@@H]4CCN1[C@H]24)Nc1cc([N+](=O)[O-])ccc1NC3=NC1CCCCC1` (stereo partly drawn), the “re-replication activation” value is -13.5%.

`COC(=O)C1=C(C)N(c2ccc(Br)cc2)C(=O)/C1=C\c1ccco1`: the “re-replication activation” value was -1.99%.

As for `O=C(O)c1ccc(S(=O)(=O)c2ccccc2)s1`, the “re-replication activation” value is 2.18%.

In the case of `O=C(Nc1ccc(N2CCOCC2)cc1)c1cccc(S(=O)(=O)N2CCOCC2)c1`, the “re-replication activation” value is 3.61%.

On to `CCC(CO)Oc1cc(NCc2ccccc2)c2ncn(C3CCCC3)c2c1` (stereo not drawn), for which the “re-replication activation” value was 5.67%.

`O=C(NN=Cc1ccc(N2CCOCC2)cc1)c1cc2ccccc2cc1O`: the “re-replication activation” value was -21.4%.

As for `COc1ccc(CCNC(=O)COc2cc(C)cc3oc(=O)c(C)c(C)c23)cc1OC`, the “re-replication activation” value is -6.91%.

For `O=C(NCCc1ccc(F)cc1)c1ccc2nccnc2c1`, the “re-replication activation” value is -5.68%.

As for `Cc1cc(C)nc(Nc2n[nH]c(-c3ccccc3N)n2)n1`, the Potency is 29.1 µM (active).

`C(=N/Nc1cc(N2CCOCC2)nc(N2CCOCC2)n1)/c1ccccc1`: the Potency was 5.8 µM (active).

For `CCS(=O)(=O)Nc1ccc(C2=NN(S(=O)(=O)c3ccc(F)cc3)C(c3ccco3)C2)cc1` (stereo not drawn), the “re-replication activation” value was -5.85%.

For the compound `COc1ccc([N+](=O)[O-])cc1NC(=O)COC(=O)/C=C/c1ccco1`, the “re-replication activation” value was 2.98%.

As for `CN(C(=O)c1cccc(NC(=O)Cc2ccc([N+](=O)[O-])cc2)c1)C1CCC1`, the “re-replication activation” value was -7.23%.

On to `Cc1cc(C(=O)Nc2nnc(C3CC3)s2)c(C)s1`, for which the “re-replication activation” value is -62.8%.

Turning to `O=C(Nc1cccc2cccnc12)c1cccc(Cl)c1`, the “re-replication activation” value is -5.9%.

`Cc1ccccc1NC(=O)c1ccccc1NS(=O)(=O)c1cccc2cccnc12`: the “re-replication activation” value is -6.45%.

`COc1ccc(CCNC(=O)Cn2c(=O)n(CC3CCCO3)c(=O)c3ccccc32)cc1OC` (stereo not drawn): the “re-replication activation” value is 4.93%.

As to `COC(=O)[C@]1(C)N[C@H](CN(C)C(=O)c2ccc(C(C)(C)C)cc2)[C@@H]2C(=O)N(C)C(=O)[C@@H]21`, the “re-replication activation” value was -3.69%.

Consider `O=C(c1cccnc1)N(Cc1ccccc1)C(=O)c1cccnc1`, for which the “re-replication activation” value is -7.61%.

`COc1cc(OC)cc(C(=O)N[C@H](C(=O)Nc2nc3ccccc3[nH]2)C(C)C)c1`: the Potency was 0.164 µM (active).

As for `COc1ccc(C(=O)N/N=C2\CCS(=O)(=O)c3ccc(F)cc32)cc1OC`, the Potency was 10.3 µM (active).

Consider `Cc1cc(C(=O)N/N=C/c2ccc(N3CCOCC3)cc2)c(C)o1`, for which the “re-replication activation” value is 8.47%.

For `FC(F)(F)c1ccc(-c2cccc3c2C2CC3CCN2Cc2ccccc2)cc1` (stereo not drawn), the “re-replication activation” value was -0.788%.

Take `O=C1OCCN1C(=O)[C@H]1[C@H](c2ccc(F)cc2)C(c2ccccc2)=NN1c1ccc(Br)cc1`: the Potency is 9.2 µM (active).

With `Cc1ccc(OCCNC(=O)c2cccc(S(=O)(=O)N3CCN(Cc4ccccc4)CC3)c2)cc1`, the “re-replication activation” value is 11.6%.

Consider `Cc1ccc(S(=O)(=O)N2CCC(C(=O)N3CCCCCCC3)CC2)cc1`, for which the “re-replication activation” value was -11.7%.

Regarding `Cc1cc(Nc2cc(N3CCN(C)CC3)nc(Sc3ccc(NC(=O)C4CC4)cc3)n2)n[nH]1`, the Potency is 0.259 µM (active).

Consider `CCN(C[C@H]1N[C@@](CC)(C(=O)OC)[C@H]2C(=O)N(C)C(=O)[C@@H]12)C(=O)Nc1ccc(F)cc1`, for which the “re-replication activation” value was -61.2%.

For the compound `Cc1nnc(NC(=O)CSc2nccn2-c2cccc(C)c2C)s1`, the Potency is 8.2 µM (active).

With `CC[C@@]1(C(=O)OC)N[C@H](CN(C)C(C)=O)[C@@H]2C(=O)N(C)C(=O)[C@@H]21`, the “re-replication activation” value is -9.49%.

For `Cc1ccc(C(=O)NCC(=O)NC2CC2)cc1`, the “re-replication activation” value is 6.41%.

On to `Cc1ccc(C2CC(=O)NC(SCC(=O)OCc3ccccc3)=C2C#N)o1` (stereo not drawn), for which the “re-replication activation” value is 3.01%.

Regarding `CC(NC(=O)C(=O)NN=C1CCC(C(C)(C)C)CC1)c1ccccc1` (stereo not drawn), the Potency was 0.731 µM (active).

Regarding `Cc1cccc(N(CC(=O)N=Nc2c(O)[nH]c3ccccc23)S(C)(=O)=O)c1C`, the “re-replication activation” value is -0.526%.

`COc1cc(NC(=O)c2[nH]cnc2C(N)=O)cc(C(=O)Nc2cccc(C(F)(F)F)c2)c1`: the “re-replication activation” value is -13.5%.

As for `CSCCC(NC(=O)COc1ccccc1)C(=O)N1CCN(c2cccc(C(F)(F)F)c2)CC1` (stereo not drawn), the “re-replication activation” value was -61.9%.

With `Cc1nc(N)sc1-c1ccccc1`, the “re-replication activation” value was -0.764%.

In the case of `Cc1csc(=O)n1CC(=O)Nc1ccc(S(C)(=O)=O)cc1`, the “re-replication activation” value is -2.89%.

Regarding `COc1ccc(OC)c(NC(=O)c2sc3nc(C)cc(C)c3c2N)c1`, the Potency was 9.2 µM (active).

For the compound `C[C@H]1CN([C@@H](C)CO)C(=O)Cc2cc(NS(C)(=O)=O)ccc2O[C@@H]1CN(C)CC1CC1`, the “re-replication activation” value is -2.55%.

`CC1=Nn2c(nnc2-c2ccccc2)SC1`: the “re-replication activation” value was 2.75%.

In the case of `Cc1noc(C)c1S(=O)(=O)N(C)C[C@H]1Oc2c(NC(=O)Nc3ccc4c(c3)OCO4)cccc2C(=O)N([C@H](C)CO)C[C@@H]1C`, the “re-replication activation” value was 12.8%.

Take `NC(=O)c1ccc(N2CCCC2)nc1`: the “re-replication activation” value is -1.87%.

For the compound `CC(C(=O)NC1CCS(=O)(=O)C1)N1C(=O)/C(=C/c2ccc(Cl)cc2)SC1=S` (stereo not drawn), the “re-replication activation” value is 0.287%.

`COc1ccc(S(=O)(=O)N(C)C[C@H]2Oc3c(NC(=O)Nc4ccc5c(c4)OCO5)cccc3C(=O)N([C@H](C)CO)C[C@@H]2C)cc1`: the “re-replication activation” value was 7.42%.

In the case of `O=C(C(Cl)Cl)N1CCN(c2ccccn2)CC1`, the “re-replication activation” value was 2.41%.

On to `CCCCOc1ccc(C(=O)NN2CCN(C)CC2)cc1`, for which the “re-replication activation” value is 3.08%.
